Reference: PubChem BioAssay (NCATS)
Records with an inconclusive call do not appear. Unmarked numbers belong to inactive results. Calls of active or inactive are those of the source. Calls follow the shape of the dose curve; as a rule, active = well fitted curve in the direction sought with a large enough effect; inconclusive = small, poorly fitted or top-dose-only effect, or another doubt; inactive = no such curve, though single readings can be large; an effect the other way counts as inactive or inconclusive.

Target: phosphoglycerate mutase (Leishmania major) (UniProt Q4Q090)
Sequence (Q4Q090 1-553): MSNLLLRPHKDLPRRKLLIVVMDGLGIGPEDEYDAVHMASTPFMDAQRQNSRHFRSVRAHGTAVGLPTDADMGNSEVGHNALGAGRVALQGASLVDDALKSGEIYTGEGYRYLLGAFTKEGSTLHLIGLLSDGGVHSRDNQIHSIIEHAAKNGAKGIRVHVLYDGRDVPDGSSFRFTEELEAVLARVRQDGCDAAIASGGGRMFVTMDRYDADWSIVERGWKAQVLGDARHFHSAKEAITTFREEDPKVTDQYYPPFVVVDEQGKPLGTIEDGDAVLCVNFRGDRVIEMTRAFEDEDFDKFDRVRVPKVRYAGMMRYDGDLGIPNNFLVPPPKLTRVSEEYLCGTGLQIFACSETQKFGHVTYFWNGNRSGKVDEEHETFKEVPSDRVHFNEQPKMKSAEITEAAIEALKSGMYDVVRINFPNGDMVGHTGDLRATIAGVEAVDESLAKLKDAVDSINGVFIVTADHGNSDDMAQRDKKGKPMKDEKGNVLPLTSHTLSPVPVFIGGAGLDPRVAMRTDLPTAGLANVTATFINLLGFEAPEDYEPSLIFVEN
Assay: qHTS Validation Assay to Find Inhibitors of Phosphoglycerate Mutase (AID 504548)
Conditions: biochemical enzyme activity; Potency: inhibition qHTS; series mostly up to 57.5 µM; activity change, negative = inhibition: at the top concentration
How it was run: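 Luminescent end-point read-out via Kinase-GloPlus after a 10-minute development. Reaction: 1.25nM Leishmania major PGAM with substrate and compound, 45 minutes at room temperature in TEA buffer (pH 7.6) with MgCl2 and Tween-20.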
% is scaled to controls: 0 for no effect and ±100 for the full control effect.

Compound | activity change, negative = inhibition
CNC(=O)c1cc2c(cn1)[nH]c1ccccc12 | 9.77%
O=C1Nc2ccc(I)cc2/C1=C/c1cc(Br)c(O)c(Br)c1 | -0.848%
O=S(=O)(c1cccc2c(Cl)cccc12)N1CCCNCC1 | 2.94%
N#CC(C#N)=C(N)/C(C#N)=C/c1ccc(O)cc1 | 4.87%
CCCCCC(O)CCCC(=O)O (configuration not stated) | 11.3%
Cn1c(=O)[nH]c2ncn(C)c2c1=O | 7.2%
CN1CCCC1CCOC(C)(c1ccccc1)c1ccc(Cl)cc1 (configuration not stated) | 1.18%
CCCn1c(=O)c(C)cn2nc(N)nc12 | 13.8%
CN(C)S(=O)(=O)c1ccc2c(c1)/C(=C/c1cc3c([nH]1)CCCC3)C(=O)N2 | -3.08%
CCCCCCCCCC(=O)NC(CN1CCOCC1)[C@H](O)c1ccccc1 (some centres not stated) | 9.12%
Nc1ccc2c3c(cccc13)C(=O)NC2=O | 3.65%
Cc1cc(Cn2cnc3c2C[C@@H](C(=O)O)N(C(=O)C(c2ccccc2)c2ccccc2)C3)ccc1N | 4.29%
NCCNS(=O)(=O)c1cccc2c(Cl)cccc12 | -9.75%
CC#CCOC(=O)c1c(C)nc2sc3c(c2c1N)CCC(O)C3 (configuration not stated) | 3.31%
Cc1nc2n(c(=O)c1CCN1CCC(c3noc4cc(F)ccc34)CC1)CCCC2O (configuration not stated) | -0.241%
CC(=O)SC1CC2=CC(=O)CC[C@]2(C)C2CC[C@@]3(C)C(CC[C@@]34CCC(=O)O4)C12 (some centres not stated) | -2.84%

Compound | activity change, negative = inhibition
CCCc1c(-c2ccc(O)cc2)nn(-c2ccc(O)cc2)c1-c1ccc(O)cc1 | -1.55%
CSC(=N)N | -3.35%
CC(C)[C@@H]1CC[C@@H](C)C[C@@H]1P(=O)(c1ccccc1)c1ccccc1 | -7.28%
Fc1ccc(CN(C2=NCCN2)c2c(Cl)cccc2Cl)cc1 | 4.65%
N[C@H](C(=O)O)[C@H]1C[C@@H]1C(=O)O | -7.35%
COc1cc(CNC(=O)CCCCCCC(C)C)ccc1O | -3.25%
CN1C2CCC1CC(OC(c1ccccc1)c1ccccc1)C2 (configuration not stated) | -2.14%
C=CCN1CCc2cc(O)c(O)cc2C(c2ccccc2)C1 (configuration not stated) | 0.519%
C=CCN1CCc2c(cc(O)c(O)c2Br)[C@@H](c2ccccc2)C1 | -3.82%
Nc1nc2[nH]c(=O)cnc2c(=O)[nH]1 | 8.92%
COc1ccc(CCn2nnnc2C2(c3ccc(C)cc3)CC2)cc1 | -2.87%
Nc1ncnc2c1nc(Br)n2C1OC2COP(=O)(O)O[C@@H]2C1O (some centres not stated) | 1.16%
Oc1ccc(/C=C/c2ccc(/C=C/c3ccc(O)cc3)c(Br)c2)cc1 | -9.88%
O[Si](CCCN1CCCCC1)(c1ccc(F)cc1)C1CCCCC1 (configuration not stated) | -3.27%
N=S(=O)(O)Cc1noc2ccccc12 | 4.46%

Target: Ubiquitin carboxyl-terminal hydrolase 1 (Homo sapiens) (UniProt O94782)
Sequence (O94782 whole entry, looked up): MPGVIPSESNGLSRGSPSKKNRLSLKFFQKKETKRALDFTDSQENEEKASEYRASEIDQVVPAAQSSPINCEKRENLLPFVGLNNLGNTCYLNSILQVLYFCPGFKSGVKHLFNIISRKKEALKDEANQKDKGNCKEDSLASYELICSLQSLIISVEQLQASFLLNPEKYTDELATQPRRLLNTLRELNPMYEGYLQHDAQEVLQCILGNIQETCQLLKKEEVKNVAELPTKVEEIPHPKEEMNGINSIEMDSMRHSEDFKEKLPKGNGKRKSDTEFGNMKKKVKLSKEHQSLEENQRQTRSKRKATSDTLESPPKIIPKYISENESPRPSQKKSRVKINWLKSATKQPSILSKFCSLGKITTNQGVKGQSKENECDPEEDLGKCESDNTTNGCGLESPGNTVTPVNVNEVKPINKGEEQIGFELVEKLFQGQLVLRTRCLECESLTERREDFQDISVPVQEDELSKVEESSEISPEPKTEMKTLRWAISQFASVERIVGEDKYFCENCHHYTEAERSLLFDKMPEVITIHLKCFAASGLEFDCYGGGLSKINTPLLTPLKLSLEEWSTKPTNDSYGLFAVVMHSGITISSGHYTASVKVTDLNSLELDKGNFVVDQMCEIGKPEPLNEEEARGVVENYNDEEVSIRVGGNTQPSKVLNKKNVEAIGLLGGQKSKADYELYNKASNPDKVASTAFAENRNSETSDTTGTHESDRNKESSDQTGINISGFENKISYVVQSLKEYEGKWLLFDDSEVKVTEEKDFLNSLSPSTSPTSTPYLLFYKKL
Assay: Inhibitors of USP1/UAF1: Pilot qHTS (AID 504865); also: nearly all actives have a fitted effect of over 35% in size; also: potency is read from the fitted curve at half-maximal effect;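 as to activity change, negative = inhibition: rhodamine fluorescence freed from ubiquitin-rhodamine substrate followed over time; top concentration of the series differs between compounds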
Conditions: purified USP1/UAF1, Ub-rhodamine cleavage fluorescence; series mostly up to 114 µM; activity change, negative = inhibition: at the top concentration
How it was run: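 USP1/UAF1 complex (1nM) preincubated with compound 15 min at room temperature, then Ub-Rho substrate (150nM final) added. Fluorescence read kinetically at 480/540 nm, 6 reads every 60 seconds. Buffer: 50mM HEPES pH 7.8, 0.5mM EDTA, 0.1 mg/ml BSA, 1mM TCEP, 0.01% Tween-20.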

Compound | activity change, negative = inhibition | Potency
CNC(=O)c1cc2c(cn1)[nH]c1ccccc12 | -12.5% | 
O=S(=O)(c1cccc2c(Cl)cccc12)N1CCCNCC1 | -3.11% | 
N#CC(C#N)=C(N)/C(C#N)=C/c1ccc(O)cc1 | 1.02% | 
CCCCCC(O)CCCC(=O)O (configuration not stated) | -4.51% | 
Cn1c(=O)[nH]c2ncn(C)c2c1=O | -3.89% | 
CN1CCCC1CCOC(C)(c1ccccc1)c1ccc(Cl)cc1 (configuration not stated) | 2.34% | 
CCCn1c(=O)c(C)cn2nc(N)nc12 |  | inactive
CN(C)S(=O)(=O)c1ccc2c(c1)/C(=C/c1cc3c([nH]1)CCCC3)C(=O)N2 |  | 25.1 µM (active)
CCCCCCCCCC(=O)NC(CN1CCOCC1)[C@H](O)c1ccccc1 (some centres not stated) | -17.3% | 
Nc1ccc2c3c(cccc13)C(=O)NC2=O |  | 25.1 µM (active)
Cc1cc(Cn2cnc3c2C[C@@H](C(=O)O)N(C(=O)C(c2ccccc2)c2ccccc2)C3)ccc1N | -1.48% | 
CN1CC(O)C(O)C(O)C1CO (configuration not stated) | -1.53% | 
NCCNS(=O)(=O)c1cccc2c(Cl)cccc12 |  | inactive
CC#CCOC(=O)c1c(C)nc2sc3c(c2c1N)CCC(O)C3 (configuration not stated) | -15.5% | 
CC(=O)SC1CC2=CC(=O)CC[C@]2(C)C2CC[C@@]3(C)C(CC[C@@]34CCC(=O)O4)C12 (some centres not stated) | -2.95% | 
CCn1c(=O)[nH]c2cc(Cl)c(Cl)cc21 | -5.98% | 

Compound | activity change, negative = inhibition | Potency
N#CC(=C(\N)Sc1ccccc1N)/C(C#N)=C(/N)Sc1ccccc1N | -5.25% | 
N[C@H](C(=O)O)[C@H](Cc1ccccc1)C(=O)O | -9.53% | 
CCCc1c(-c2ccc(O)cc2)nn(-c2ccc(O)cc2)c1-c1ccc(O)cc1 | -13.9% | 
CC(C)[C@@H]1CC[C@@H](C)C[C@@H]1P(=O)(c1ccccc1)c1ccccc1 | -12.5% | 
N[C@H](C(=O)O)[C@H]1C[C@@H]1C(=O)O | -6.13% | 
CC1=C(/C=C/C(C)=C/C=C/C(C)=C\C(=O)O)C(C)(C)CCC1 |  | inactive
CN1C2CCC1CC(OC(c1ccccc1)c1ccccc1)C2 (configuration not stated) |  | inactive
C=CCN1CCc2cc(O)c(O)cc2C(c2ccccc2)C1 (configuration not stated) | -10.2% | 
Nc1nc2[nH]c(=O)cnc2c(=O)[nH]1 | -9.61% | 
Nc1ncnc2c1nc(Br)n2C1OC2COP(=O)(O)O[C@@H]2C1O (some centres not stated) | -5.06% | 
Oc1ccc(/C=C/c2ccc(/C=C/c3ccc(O)cc3)c(Br)c2)cc1 | -14.8% | 
CC(O)C(O)[C@H]1CNc2nc(N)[nH]c(=O)c2N1 (some centres not stated) | -8.01% | 
O[Si](CCCN1CCCCC1)(c1ccc(F)cc1)C1CCCCC1 (configuration not stated) | -4.75% | 
N=S(=O)(O)Cc1noc2ccccc12 | 0.0044% | 
CC(N)(Cc1ccc(O)c(O)c1)C(=O)O (configuration not stated) | -2.39% | 
